Results from PubChem BioAssay (NCI).
About 83,000 compounds went through this panel and 20% of them were active in at least one assay; those are over-represented in the sample as a whole.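 Cell lines were cultured in 96-well plates, exposed to a single compound concentration, and assessed for percent growth 48 hours later.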 Activity calls are given as the source filed them. Rule for the calls: active = growth percent below 10; inactive = the rest.

How the values were obtained:
Experiment in all cases: NCI-60 one-dose screen, 48 h (100 = growth as untreated, 0 = no growth, -100 = all killed)
Settings in all cases: 10 µM unless noted
SK-MEL-2 melanoma = system: SK-MEL-2 melanoma
EKVX NSCLC = system: EKVX NSCLC
SN12C renal = system: SN12C renal
UO-31 renal = system: UO-31 renal
TK-10 renal = system: TK-10 renal
ACHN renal = system: ACHN renal
A498 renal = system: A498 renal
CCRF-CEM leukemia = system: CCRF-CEM leukemia
MOLT-4 leukemia = system: MOLT-4 leukemia
SR leukemia = system: SR leukemia
RPMI-8226 leukemia = system: RPMI-8226 leukemia
OVCAR-8 ovarian = system: OVCAR-8 ovarian
OVCAR-5 ovarian = system: OVCAR-5 ovarian
OVCAR-4 ovarian = system: OVCAR-4 ovarian
SK-OV-3 ovarian = system: SK-OV-3 ovarian
IGROV1 ovarian = system: IGROV1 ovarian
OVCAR-3 ovarian = system: OVCAR-3 ovarian
HS 578T breast = system: HS 578T breast
NCI/ADR-RES ovarian = system: NCI/ADR-RES ovarian
T-47D breast = system: T-47D breast

Measured: growth

COc1ccc(-n2cc(COc3ccc4c5ccnc(C)c5n(CC(C)C)c4c3)nn2)cc1
inactive: SK-MEL-2 melanoma 87.7% | EKVX NSCLC 69% | SN12C renal 77% | UO-31 renal 71% | TK-10 renal 70.5% | ACHN renal 64.6% | A498 renal 53.6% | CCRF-CEM leukemia 72.9% | MOLT-4 leukemia 24.4% | SR leukemia 22.6% | RPMI-8226 leukemia 27.5% | OVCAR-8 ovarian 37.6% | OVCAR-5 ovarian 91.3% | OVCAR-4 ovarian 65.9% | SK-OV-3 ovarian 56.7% | IGROV1 ovarian 79% | OVCAR-3 ovarian 66.2% | HS 578T breast 49.7% | NCI/ADR-RES ovarian 53.9% | T-47D breast 39.2%

COc1ccc2[nH]c3nc4cnccc4cc3c2c1
inactive: SK-MEL-2 melanoma 110% | EKVX NSCLC 72.2% | SN12C renal 101% | UO-31 renal 71.2% | TK-10 renal 111% | ACHN renal 98.3% | A498 renal 114% | CCRF-CEM leukemia 98.1% | MOLT-4 leukemia 102% | SR leukemia 103% | RPMI-8226 leukemia 101% | OVCAR-8 ovarian 97% | OVCAR-5 ovarian 128% | OVCAR-4 ovarian 101% | SK-OV-3 ovarian 95.3% | IGROV1 ovarian 89.3% | OVCAR-3 ovarian 104% | HS 578T breast 110% | NCI/ADR-RES ovarian 104% | T-47D breast 94.6%

C[C@H](Oc1cc(-c2cnn(C3CCNCC3)c2)cnc1N)c1c(Cl)ccc(F)c1Cl
inactive: SK-MEL-2 melanoma 71.1% | EKVX NSCLC 79.6% | SN12C renal 54.2% | UO-31 renal 61.7% | TK-10 renal 88.7% | ACHN renal 75.6% | A498 renal 68% | CCRF-CEM leukemia 34.6% | MOLT-4 leukemia 14% | RPMI-8226 leukemia 23.3% | OVCAR-8 ovarian 77.7% | OVCAR-5 ovarian 94.3% | OVCAR-4 ovarian 66.7% | SK-OV-3 ovarian 87.2% | IGROV1 ovarian 71.9% | OVCAR-3 ovarian 72.3% | HS 578T breast 56.5% | NCI/ADR-RES ovarian 85.1% | T-47D breast 55.7%
active: SR leukemia -22.1%

COC(=O)/C=C1\SC(=Nc2ccc(C(F)(F)F)cc2)N(CCc2c[nH]c3ccccc23)C1=O
active: SK-MEL-2 melanoma -54.1% | EKVX NSCLC -6.54% | SN12C renal -65.1% | UO-31 renal -100% | TK-10 renal -33.7% | ACHN renal -100% | A498 renal -48.5% | CCRF-CEM leukemia 3.88% | MOLT-4 leukemia -11.4% | SR leukemia -13.7% | RPMI-8226 leukemia -22.5% | OVCAR-8 ovarian -9.92% | OVCAR-5 ovarian -41.4% | OVCAR-4 ovarian -33.2% | IGROV1 ovarian -66.1% | OVCAR-3 ovarian -91% | HS 578T breast -2.51% | NCI/ADR-RES ovarian -12.9% | T-47D breast -40.7%
inactive: SK-OV-3 ovarian 10.4%

CCCCCCC/C=C/[C@H]1O[C@]23C(=O)C[C@@]4(C[C@@H](OC5OC(CO)C(O)C(O)C5O)C[C@@H]4[C@H]2C=C1C)OC3=O (stereo not given in full)
active: SK-MEL-2 melanoma -9.46% | UO-31 renal 3.36% | ACHN renal 4.9% | MOLT-4 leukemia 8.32% | SR leukemia 6.22% | RPMI-8226 leukemia -1.42% | OVCAR-3 ovarian 9.92% | NCI/ADR-RES ovarian -5.53%
inactive: EKVX NSCLC 86.9% | SN12C renal 26.7% | TK-10 renal 35.8% | A498 renal 70.1% | CCRF-CEM leukemia 19% | OVCAR-8 ovarian 14.5% | OVCAR-5 ovarian 27.7% | OVCAR-4 ovarian 29.6% | SK-OV-3 ovarian 71.9% | IGROV1 ovarian 15.9% | HS 578T breast 61.7% | T-47D breast 25.2%

Cc1c(C(=O)Nc2nc3ccccc3[nH]2)cnn1-c1ccccn1
inactive: SK-MEL-2 melanoma 105% | EKVX NSCLC 103% | SN12C renal 114% | UO-31 renal 104% | TK-10 renal 98.3% | ACHN renal 114% | A498 renal 96.4% | CCRF-CEM leukemia 90.8% | MOLT-4 leukemia 77.5% | SR leukemia 83.8% | RPMI-8226 leukemia 95.6% | OVCAR-8 ovarian 98.3% | OVCAR-5 ovarian 108% | OVCAR-4 ovarian 105% | SK-OV-3 ovarian 104% | IGROV1 ovarian 114% | OVCAR-3 ovarian 112% | HS 578T breast 112% | NCI/ADR-RES ovarian 106% | T-47D breast 101%

CC1=C/C(=N\N=C2/C=C(C)CC(C)(C)C2)CC(C)(C)C1
inactive: SK-MEL-2 melanoma 107% | EKVX NSCLC 108% | SN12C renal 108% | UO-31 renal 83.7% | TK-10 renal 95.2% | ACHN renal 110% | A498 renal 94.4% | CCRF-CEM leukemia 97.9% | MOLT-4 leukemia 96.3% | SR leukemia 97.3% | RPMI-8226 leukemia 102% | OVCAR-8 ovarian 95.2% | OVCAR-5 ovarian 107% | OVCAR-4 ovarian 106% | SK-OV-3 ovarian 97% | IGROV1 ovarian 103% | OVCAR-3 ovarian 112% | HS 578T breast 103% | NCI/ADR-RES ovarian 104% | T-47D breast 97.3%

C=C1C(=O)O[C@H]2[C@H]1CC/C(COC(=O)N1CCC[C@H]1C(=O)Nc1ccc(OC)c(C(N)=O)c1O)=C\CC[C@@]1(C)O[C@@H]21
active: TK-10 renal -4.11% | CCRF-CEM leukemia -12.6% | MOLT-4 leukemia 8.14% | RPMI-8226 leukemia 1.38% | OVCAR-3 ovarian 4.49%
inactive: SK-MEL-2 melanoma 66.5% | EKVX NSCLC 77% | SN12C renal 12.9% | UO-31 renal 41.2% | ACHN renal 30.6% | A498 renal 87.9% | SR leukemia 13.9% | OVCAR-8 ovarian 44.4% | OVCAR-5 ovarian 68.5% | OVCAR-4 ovarian 52% | SK-OV-3 ovarian 88.8% | IGROV1 ovarian 14.7% | HS 578T breast 71.8% | NCI/ADR-RES ovarian 106% | T-47D breast 29.8%

CCOC(=O)c1sc(/N=C2\NC(=O)/C(=C/c3ccc(N4CCN(C)CC4)cc3)S2)nc1C
inactive: SK-MEL-2 melanoma 98% | EKVX NSCLC 96.7% | SN12C renal 111% | UO-31 renal 84.6% | TK-10 renal 116% | ACHN renal 108% | A498 renal 111% | CCRF-CEM leukemia 91.7% | MOLT-4 leukemia 88.9% | SR leukemia 101% | RPMI-8226 leukemia 87.5% | OVCAR-8 ovarian 110% | OVCAR-5 ovarian 110% | OVCAR-4 ovarian 103% | SK-OV-3 ovarian 102% | IGROV1 ovarian 99.5% | OVCAR-3 ovarian 96.3% | HS 578T breast 107% | NCI/ADR-RES ovarian 98.1% | T-47D breast 95.5%

CCCCn1c(=O)c(/C=C/C(=O)/C=C/c2ccc(OC)cc2)cc2cc(Cl)ccc21
active: SR leukemia 3.16% | RPMI-8226 leukemia -18.7% | OVCAR-8 ovarian 5.24%
inactive: SK-MEL-2 melanoma 84% | EKVX NSCLC 91% | SN12C renal 75.9% | UO-31 renal 62.8% | TK-10 renal 112% | ACHN renal 103% | A498 renal 91.6% | CCRF-CEM leukemia 29.2% | MOLT-4 leukemia 44.4% | OVCAR-5 ovarian 94.9% | OVCAR-4 ovarian 42.9% | SK-OV-3 ovarian 108% | IGROV1 ovarian 59.1% | OVCAR-3 ovarian 19.5% | HS 578T breast 90.9% | NCI/ADR-RES ovarian 42.5% | T-47D breast 69.6%

CC(=O)OCC1OC(OC2C(COC(C)=O)OC(OCCC[S-])C(OC(C)=O)C2OC(C)=O)C(OC(C)=O)C(OC(C)=O)C1OC(C)=O.[Au+].c1ccc(CN2[CH-]N(Cc3ccccc3)C(c3ccccc3)=C2c2ccccc2)cc1 (stereo not given)
inactive: SK-MEL-2 melanoma 13.4% | EKVX NSCLC 28.1% | TK-10 renal 38.5% | ACHN renal 15.1% | CCRF-CEM leukemia 11.5% | MOLT-4 leukemia 15.3% | SR leukemia 11% | OVCAR-8 ovarian 22% | OVCAR-5 ovarian 62.4% | OVCAR-4 ovarian 17.5% | SK-OV-3 ovarian 13% | IGROV1 ovarian 35.3% | HS 578T breast 47.5% | NCI/ADR-RES ovarian 96.6% | T-47D breast 18.8%
active: SN12C renal 9.26% | UO-31 renal 9.47% | A498 renal -1.67% | RPMI-8226 leukemia -6.87% | OVCAR-3 ovarian -2.96%

Nc1c(C(=O)Nc2ccccn2)sc2nc3c(cc12)CCCCCC3
active: CCRF-CEM leukemia 5.58% | SR leukemia 7.99% | RPMI-8226 leukemia 5.43% | OVCAR-3 ovarian -44.5%
inactive: SK-MEL-2 melanoma 11.5% | EKVX NSCLC 31.8% | SN12C renal 39.2% | UO-31 renal 35.5% | TK-10 renal 35.7% | ACHN renal 36.1% | A498 renal 15% | MOLT-4 leukemia 16.3% | OVCAR-8 ovarian 19.3% | OVCAR-5 ovarian 46.6% | OVCAR-4 ovarian 23.6% | SK-OV-3 ovarian 19% | IGROV1 ovarian 28.9% | HS 578T breast 18.9% | NCI/ADR-RES ovarian 18.8% | T-47D breast 23.4%

COc1ccc(C(=O)c2cc(F)c(F)c(OC)c2F)cc1OC(=O)CCl
inactive: SK-MEL-2 melanoma 25.9% | EKVX NSCLC 73.9% | SN12C renal 39.4% | UO-31 renal 71.8% | TK-10 renal 88.2% | ACHN renal 59.8% | A498 renal 94.5% | CCRF-CEM leukemia 32.8% | MOLT-4 leukemia 29.6% | SR leukemia 20.8% | RPMI-8226 leukemia 37.2% | OVCAR-8 ovarian 51.1% | OVCAR-5 ovarian 103% | OVCAR-4 ovarian 81.7% | SK-OV-3 ovarian 45.9% | IGROV1 ovarian 43.7% | OVCAR-3 ovarian 13.7% | HS 578T breast 65.4% | NCI/ADR-RES ovarian 14.3% | T-47D breast 44.1%

O=[N+]([O-])c1ccc(N=Nc2c(O)c(N=Nc3cc([N+](=O)[O-])cc([N+](=O)[O-])c3O)cc(N=Nc3cc(S(=O)(=O)O)cc4cc(S(=O)(=O)O)cc(O)c34)c2O)cc1
inactive: SK-MEL-2 melanoma 100% | EKVX NSCLC 102% | SN12C renal 101% | UO-31 renal 83.2% | TK-10 renal 98.6% | ACHN renal 101% | A498 renal 107% | CCRF-CEM leukemia 97.2% | MOLT-4 leukemia 86.7% | SR leukemia 86.1% | RPMI-8226 leukemia 102% | OVCAR-8 ovarian 108% | OVCAR-5 ovarian 104% | OVCAR-4 ovarian 98.4% | SK-OV-3 ovarian 96.2% | IGROV1 ovarian 108% | OVCAR-3 ovarian 104% | HS 578T breast 101% | NCI/ADR-RES ovarian 103% | T-47D breast 109%

COc1ccccc1-c1ccc2nc(NC(=O)Nc3cc(C(F)(F)F)cc(C(F)(F)F)c3)sc2c1
inactive: EKVX NSCLC 10.7% | SN12C renal 13% | UO-31 renal 13.1% | OVCAR-5 ovarian 20.5% | OVCAR-4 ovarian 16.5% | IGROV1 ovarian 42.4%
active: SK-MEL-2 melanoma -14.1% | TK-10 renal 9.11% | ACHN renal 8.64% | A498 renal -26.7% | CCRF-CEM leukemia 0.889% | MOLT-4 leukemia -15.7% | SR leukemia -23.8% | RPMI-8226 leukemia -15.9% | OVCAR-8 ovarian 9.39% | SK-OV-3 ovarian -13.2% | OVCAR-3 ovarian 8% | HS 578T breast -0.697% | NCI/ADR-RES ovarian 5.44% | T-47D breast -13.5%
